Here are results for 5 molecules from PubChem BioAssay.

Active and inactive are the calls of the source. Unless noted, how the calls were made is not given here.

Test [1] in a line: compounds binding Alexa647 anti-His antibody – biochemical, small-molecule microarray, 635 nm fluorescence, artefact control for SMM control protein annotation, primary screen (AID 1128).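 Further: score merges feature fluorescence with signal-to-noise for each printed compound spot.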 The note with it: higher = more signal.
For test [2], the system named is Human papillomavirus type 1a E7 protein (residues 1-88). The test can be described thus: HPV1a E7 small-molecule binders, primary screen, biochemical, small-molecule microarray, residues 1-88, 635 nm (AID 1129). As to conditions: small-molecule microarray binding, fluorescence 635 nm; higher = more signal.
Test [3] concerns the target Focal adhesion kinase 1 (Homo sapiens) (UniProt Q05397). The test can be described thus: PTK2 protein binding on printed compound slides – biochemical, small-molecule microarray, 635/667 nm fluorescence, BSA, DTT, primary screen (AID 1130).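 Further: composite of spot emission at 667 nm and signal to noise over triplicate slides.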 As to conditions: 635 nm fluorescence, higher = more signal.
For test [4], the system named is Fibrinogen (Alexa647-labelled). The test can be described thus: Alexa647-fibrinogen binding to printed small molecules – biochemical, small-molecule microarray, 635/667 nm fluorescence, artefact control for SMM control-protein annotation, profiling panel (AID 1131).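 Further: z-score merges 667 nm fluorescence with per-spot signal-to-noise over triplicate slides.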 The note with it: fibrinogen-A647 binding fluorescence, higher = more signal.
Test [5] addresses Follistatin (Homo sapiens) (UniProt P19883). The test can be described thus: FST protein binding to printed compounds – biochemical, small-molecule microarray, 635/667 nm fluorescence, primary screen (AID 1132). The note with it: 635 nm fluorescence, higher = more signal.
In test [6] the target is Fibroblast growth factor 2 (Homo sapiens) (UniProt P09038). The test can be described thus: basic fibroblast growth factor binding to printed compounds – biochemical, small-molecule microarray, 635/667 nm fluorescence, primary screen (AID 1133). The note with it: FGF2, fluorescence 635/667, higher = more signal.
Test [7] in a line: JC-1 mitochondrial potential readout, lung cancer cells – cell-based, A549, JC-1 fluorescence, basal, 24 h, 100 nL, profiling panel (AID 1138).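 Further: A549 lung adenocarcinoma cells under basal conditions with no added stimulus; test concentration not given here.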 As to conditions: higher = more signal.
The next test has as its system Lefty1. The test can be described thus: Lefty1 protein binding to printed compounds – biochemical, small-molecule microarray, 635/667 nm fluorescence, primary screen (AID 1139). The note with it: fluorescence 635/667, higher = more signal.
Test [8] has as its system wheat germ agglutinin (Triticum aestivum), Alexa647-labelled. The test can be described thus: Alexa647-WGA lectin binding to printed small molecules – biochemical, small-molecule microarray, 635/667 nm fluorescence, artefact control for SMM control-protein annotation, profiling panel (AID 1140).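 Further: score merges 667 nm feature emission with signal to noise over triplicate slides.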 As to conditions: WGA-A647 binding, 635 nm fluorescence, higher = more signal.

For test [9], the target named is Luciferin 4-monooxygenase (Photinus pyralis) (UniProt P08659). The test can be described thus: inhibition of purified Photinus pyralis luciferase – biochemical, luminescence, purified enzyme, 2006 set, primary screen (AID 1141).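 Further: cell-free assay with purified firefly luciferase at 100 ng per well in PBS; test concentration not given here.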 The note with it: purified firefly luciferase, SteadyGlo luminescence, 30 min; higher = more signal, called active from +8 up or from −8 down.

The subject of test [10] is Wnt5a (protein binding on small-molecule microarray). The test can be described thus: small molecules binding Wnt5a protein – biophysical, small-molecule microarray, 635/667 nm fluorescence, primary screen (AID 1142).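 Further: fluorescence read at 667 nm with signal to noise per printed feature.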 The note with it: 635 nm fluorescence, higher = more signal.
Test [11] is described as follows: ATP-based viability of Huh7 replicon cells – cell-based, CellTiter-Glo luminescence, basal, 48 h, cytotoxicity control for HCV replication inhibitor project, primary screen (AID 1143).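 Further: Huh7 hepatoma cells carrying a hepatitis C replication reporter with no stimulus; test concentration not given here.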 The note with it: higher = more signal, called active from +8 up or from −8 down.
The nature of test [12]: Pseudomonas biofilm growth suppression – PAO1 strain, BacTiter-Glo luminescence, LB-PBS, primary screen (AID 1144). As to conditions: P. aeruginosa PAO1 biofilm, 12 h, higher = more signal.
Test [13] can be described thus: basal CRE-LacZ reporter activity in PC12 – cell-based, unstimulated, primary screen (AID 1145). As to conditions: no forskolin, luminescence, 4.5 h, higher = more signal, called active from +8 up or from −8 down.
The nature of test [14]: forskolin-driven CRE-LacZ activity in PC12 – cell-based, CRE-LacZ reporter, forskolin-stimulated, primary screen (AID 1146).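 Further: PC12 cells with 6xCRE LacZ reporter stimulated by forskolin 10 µM; beta-galactosidase reporter signal reflecting CREB driven transcription.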 As to conditions: luminescence, 4.5 h, higher = more signal, called active from +8 up or from −8 down.
The target in test [15] is Streptavidin (Streptomyces avidinii) (UniProt P22629). The test can be described thus: compounds binding control protein streptavidin – biophysical, small-molecule microarray, 635/667 nm fluorescence, artefact control for SMM compound annotation, primary screen (AID 1147).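 Further: signal reflects streptavidin binding to arrayed compounds as a control protein.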 As to conditions: higher = more signal.
Test [16] can be described thus: probe aInhba binding on compound microarray – biochemical, small-molecule microarray, 635/667 nm fluorescence, primary screen (AID 1148).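 Further: score merges 667nm spot fluorescence with signal-to-noise for antibody binding to printed compounds.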 As to conditions: higher = more signal.
Test [17] concerns the target Torsin-1A (Homo sapiens) (UniProt O14656). The test can be described thus: TOR1A wild-type binding on microarray – cell lysate, small-molecule microarray, lysate, 635/667 nm, primary screen (AID 1149). The note with it: COS7 hTOR1A-WT lysate, 635 nm fluorescence, higher = more signal.
Test [18] has the same target. The test can be described thus: torsin A mutant lysate binding on microarrays – cell lysate, small-molecule microarray, COS7 lysate, 635/667 nm fluorescence, primary screen (AID 1150).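 Further: score pools 667 nm emission and signal to noise measuring lysate protein binding.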 As to conditions: COS7 hTOR1A mutant lysate, 635 nm fluorescence, higher = more signal.
The subject of test [19] is Sonic hedgehog protein (Shh). The test can be described thus: Sonic hedgehog microarray binding compounds – biochemical, small-molecule microarray, 635/667 nm fluorescence, primary screen (AID 1151).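 Further: Shh protein binding to compounds spotted on small-molecule microarray slides; score combines spot fluorescence intensity with signal-to-noise across triplicate slides.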 As to conditions: 635 nm fluorescence, higher = more signal.

Chain of Fibroblast growth factor 2 (Homo sapiens) (P09038 whole entry, looked up): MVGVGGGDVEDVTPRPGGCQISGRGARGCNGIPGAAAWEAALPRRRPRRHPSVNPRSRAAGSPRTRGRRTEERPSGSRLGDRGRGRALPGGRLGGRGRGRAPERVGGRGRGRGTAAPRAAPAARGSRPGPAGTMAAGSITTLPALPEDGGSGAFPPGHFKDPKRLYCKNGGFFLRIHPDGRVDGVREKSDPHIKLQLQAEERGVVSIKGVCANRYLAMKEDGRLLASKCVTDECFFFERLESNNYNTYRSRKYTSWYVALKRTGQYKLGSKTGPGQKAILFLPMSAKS
Chain of Focal adhesion kinase 1 (Homo sapiens) (Q05397 whole entry, looked up): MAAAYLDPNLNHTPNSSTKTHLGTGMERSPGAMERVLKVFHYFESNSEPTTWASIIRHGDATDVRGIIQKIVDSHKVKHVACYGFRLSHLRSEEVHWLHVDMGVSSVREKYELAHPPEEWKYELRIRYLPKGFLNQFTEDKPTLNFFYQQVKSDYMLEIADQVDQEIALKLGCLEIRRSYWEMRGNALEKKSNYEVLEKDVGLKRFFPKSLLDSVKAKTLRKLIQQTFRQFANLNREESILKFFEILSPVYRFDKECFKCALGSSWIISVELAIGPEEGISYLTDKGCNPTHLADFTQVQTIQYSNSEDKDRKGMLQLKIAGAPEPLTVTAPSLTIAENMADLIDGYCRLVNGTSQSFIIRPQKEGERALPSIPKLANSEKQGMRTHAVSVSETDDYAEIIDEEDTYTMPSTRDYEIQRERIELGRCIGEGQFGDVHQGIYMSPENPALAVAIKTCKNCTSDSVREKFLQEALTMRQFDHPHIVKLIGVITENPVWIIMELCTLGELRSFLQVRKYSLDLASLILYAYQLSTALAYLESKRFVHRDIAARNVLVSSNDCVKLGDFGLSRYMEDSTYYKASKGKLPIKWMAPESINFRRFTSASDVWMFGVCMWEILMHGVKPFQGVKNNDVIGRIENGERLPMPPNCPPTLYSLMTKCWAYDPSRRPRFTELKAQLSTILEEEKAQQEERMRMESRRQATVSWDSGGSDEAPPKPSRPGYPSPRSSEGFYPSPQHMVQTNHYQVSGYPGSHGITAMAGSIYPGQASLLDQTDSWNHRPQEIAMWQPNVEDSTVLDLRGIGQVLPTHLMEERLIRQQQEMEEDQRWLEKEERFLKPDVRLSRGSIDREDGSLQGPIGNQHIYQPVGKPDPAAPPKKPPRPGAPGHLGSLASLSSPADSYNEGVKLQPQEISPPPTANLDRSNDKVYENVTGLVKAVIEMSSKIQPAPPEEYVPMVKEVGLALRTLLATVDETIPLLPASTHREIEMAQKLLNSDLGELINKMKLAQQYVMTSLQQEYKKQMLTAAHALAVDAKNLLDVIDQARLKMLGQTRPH
Chain of Follistatin (Homo sapiens) (P19883 whole entry, looked up): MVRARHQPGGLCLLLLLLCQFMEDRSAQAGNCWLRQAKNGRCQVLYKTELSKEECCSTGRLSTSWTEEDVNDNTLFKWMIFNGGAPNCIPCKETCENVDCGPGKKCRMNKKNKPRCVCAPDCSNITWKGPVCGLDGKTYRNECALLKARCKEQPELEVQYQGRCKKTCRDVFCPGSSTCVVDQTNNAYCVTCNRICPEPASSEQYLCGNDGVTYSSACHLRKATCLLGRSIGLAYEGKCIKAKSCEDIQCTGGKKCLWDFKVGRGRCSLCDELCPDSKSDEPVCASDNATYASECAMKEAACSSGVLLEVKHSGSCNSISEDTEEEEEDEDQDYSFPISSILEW
Chain of Luciferin 4-monooxygenase (Photinus pyralis) (P08659 whole entry, looked up): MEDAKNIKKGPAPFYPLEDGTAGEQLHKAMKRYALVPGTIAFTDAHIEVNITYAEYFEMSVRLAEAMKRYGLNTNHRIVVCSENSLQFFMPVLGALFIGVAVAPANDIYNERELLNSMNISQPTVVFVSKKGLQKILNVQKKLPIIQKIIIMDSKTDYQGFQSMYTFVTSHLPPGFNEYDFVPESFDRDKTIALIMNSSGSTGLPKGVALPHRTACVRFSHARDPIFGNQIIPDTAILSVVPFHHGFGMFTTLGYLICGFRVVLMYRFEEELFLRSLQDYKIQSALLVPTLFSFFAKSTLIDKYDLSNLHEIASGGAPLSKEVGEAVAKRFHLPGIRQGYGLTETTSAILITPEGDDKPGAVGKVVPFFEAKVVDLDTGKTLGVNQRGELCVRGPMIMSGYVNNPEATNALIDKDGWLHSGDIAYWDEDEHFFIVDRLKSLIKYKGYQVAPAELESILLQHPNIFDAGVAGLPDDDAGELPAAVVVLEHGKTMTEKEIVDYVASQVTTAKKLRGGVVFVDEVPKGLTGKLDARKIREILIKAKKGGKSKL
Chain of Streptavidin (Streptomyces avidinii) (P22629 whole entry, looked up): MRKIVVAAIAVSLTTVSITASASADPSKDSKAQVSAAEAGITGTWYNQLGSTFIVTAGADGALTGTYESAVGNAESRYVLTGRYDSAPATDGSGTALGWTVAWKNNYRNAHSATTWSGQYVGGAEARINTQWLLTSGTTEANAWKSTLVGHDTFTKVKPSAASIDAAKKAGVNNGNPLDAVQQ
Chain of Torsin-1A (Homo sapiens) (O14656 whole entry, looked up): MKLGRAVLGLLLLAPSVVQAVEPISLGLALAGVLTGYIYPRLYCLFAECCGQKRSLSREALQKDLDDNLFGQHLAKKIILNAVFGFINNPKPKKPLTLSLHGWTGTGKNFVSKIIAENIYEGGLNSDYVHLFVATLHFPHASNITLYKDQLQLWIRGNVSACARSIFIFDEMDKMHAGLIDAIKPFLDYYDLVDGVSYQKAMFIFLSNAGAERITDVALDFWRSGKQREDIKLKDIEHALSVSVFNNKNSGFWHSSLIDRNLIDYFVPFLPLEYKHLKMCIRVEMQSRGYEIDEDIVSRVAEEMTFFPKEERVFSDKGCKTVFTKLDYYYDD

For `CCOC(=O)[C@H](CC(C)C)NC(=O)CCC1CC(OC(=O)NCCc2ccc(F)cc2)CC2(CCCC(COC(=O)NCCc3ccccc3OC)O2)O1` (stereo not given in full), the composite z-score turned out to be 1.35 in [1]; 0.903 in test [2]; 0.0376 in [3]; 0.956 in test [4]; 0.236 in [5]; 0.399 in [6]. Besides, the composite z-score with Lefty1 was 0.522; in test [8], 0.0393; in test [10], 0.145; in test [15], 0.805; in test [16], -0.0736; with Torsin-1A (Homo sapiens) [17] it was 0.0877. Moreover, the composite z-score with Torsin-1A (Homo sapiens) [18] came out at 0.528; in [19], 0.567. Besides, the z-score in test [7] was 0.848; in test [9], 0.109 (inactive); in [11], -0.451 (inactive); in test [12], -0.256 (inactive); in test [13] it was 1.64 (inactive); in test [14] it was 0.135 (inactive).

In the case of `CCOC(=O)[C@H](CC(C)C)NC(=O)CCC1CC(OC(=O)NCc2ccc3c(c2)OCO3)CC2(CCCC(COC(=O)NCCCN3CCCC3=O)O2)O1` (stereo not given in full), the composite z-score in [1] turned out to be 0.581; in [2], 1.15; in [3] it was 0.115; in test [4], 0.741; in test [5], 0.476; in test [6] it was 1.12. Further, the composite z-score was found to be 0.803 in the test with Lefty1; 0.911 in test [8]; 0.353 in [10]; 0.657 in test [15]; 0.0154 in test [16]; 0.232 with Torsin-1A (Homo sapiens) [17]. Also, the composite z-score with Torsin-1A (Homo sapiens) [18] worked out at 0.92; in test [19] it was 1.74. The z-score in test [7] is 1.26; in [9] it was 0.0579 (inactive); in test [11], -0.255 (inactive); in test [12], -0.767 (inactive); in test [13], 0.0167 (inactive); in test [14], -0.413 (inactive).

Take `C=CC[C@@H]1C=C[C@H](ON=C[C@@H](C)[C@H](OCc2ccccc2)C(C)C)[C@@H](CO)O1`: the composite z-score is -0.304 in [1]; -0.324 in [2]; -0.472 in [3]; -1.67 in [4]; -0.386 in test [5]; -0.178 in test [6]. Also, the composite z-score with Lefty1 is 0.521; in [8], -0.0625; in test [10], -0.2; in test [15], -1.32; in test [16] it was -0.238; in the test with Torsin-1A (Homo sapiens) [17] it was -0.617. Further, the composite z-score with Torsin-1A (Homo sapiens) [18] is -0.396; in test [19] it was -0.119. For the same molecule, the z-score was -0.922 in test [7]; 0.888 (inactive) in test [9]; -1.39 (inactive) in test [11]; 0.787 (inactive) in test [12]; 1.31 (inactive) in [13]; 0.3 (inactive) in [14].

In the case of `CCOC(=O)NN=C1C[C@@H](O)[C@@H](O)[C@@H]2[C@@H]3C(=O)N(c4ccc(F)cc4F)C(=O)[C@@H]3CC[C@@H]12`, the composite z-score turned out to be 0.508 in test [1]; 0.574 in test [2]; 0.252 in [3]; 0.331 in [4]; 0.519 in test [5]; 0.187 in [6]. Further, the composite z-score was 0.775 in the test with Lefty1; 0.455 in [8]; 0.0054 in test [10]; 0.309 in test [15]; -0.016 in test [16]; 0.308 in the test with Torsin-1A (Homo sapiens) [17]. The composite z-score with Torsin-1A (Homo sapiens) [18] came out at 0.12; in test [19], 0.219. The z-score in test [7] is -0.389; in test [9] it was 1.04 (inactive); in test [11] it was 0.176 (inactive); in test [12], 0.449 (inactive); in [13], -0.0211 (inactive); in test [14], 0.34 (inactive).

Turning to `CCOC(=O)[C@H](CC(C)C)NC(=O)CCC1CC(OC(=O)NCc2cccc3ccccc23)CC2(CCCC(COC(=O)NCCCN3CCCC3=O)O2)O1` (stereo not given in full), the composite z-score stood at 0.551 in test [1]; 1.06 in test [2]; 0.205 in test [3]; 0.634 in test [4]; 0.745 in test [5]; 0.737 in test [6]. The composite z-score with Lefty1 was 0.925; in test [8], 0.662; in [10], -0.144; in test [15], 0.286; in [16], -0.128; with Torsin-1A (Homo sapiens) [17] it was 0.316. For the same molecule, the composite z-score amounted to 0.299 with Torsin-1A (Homo sapiens) [18] and 0.956 in test [19]. In addition, the z-score in test [7] is -0.754; in [9], 0.974 (inactive); in test [11], -0.961 (inactive); in [12], -0.908 (inactive); in test [13], -0.437 (inactive); in test [14], 0.501 (inactive).
